D3 ag: activates the human D3 dopamine receptor. P35462. AID 652048. max activation, %. 410,000 compounds, 0.58% hits. D3R DiscoveRx beta-arrestin cells, luminescence, 90 min; in the data active = max activation above about 30%; note: 0% is about no effect
Target sequence (P35462 whole entry, looked up): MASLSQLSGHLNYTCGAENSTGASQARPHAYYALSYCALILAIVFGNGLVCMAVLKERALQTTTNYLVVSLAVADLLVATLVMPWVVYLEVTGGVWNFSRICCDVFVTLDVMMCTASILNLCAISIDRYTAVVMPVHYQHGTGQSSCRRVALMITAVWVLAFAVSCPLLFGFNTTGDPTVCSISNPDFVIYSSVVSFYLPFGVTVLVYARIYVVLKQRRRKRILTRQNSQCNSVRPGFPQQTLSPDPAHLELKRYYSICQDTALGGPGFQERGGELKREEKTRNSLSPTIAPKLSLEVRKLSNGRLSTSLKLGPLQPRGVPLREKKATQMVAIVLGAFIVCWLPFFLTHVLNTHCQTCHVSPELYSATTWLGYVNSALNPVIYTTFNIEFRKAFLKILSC
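Agonist-mode cell screen: cells plated at 1500/well and incubated overnight at 37 °C, then exposed to library compounds for 90 min at 37 °C. Detection reagent was added for 30–60 min at room temperature, and luminescence was read.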
B2AR arrestin: agonists driving beta-arrestin recruitment to human beta2-adrenergic receptor; P07550; beta-arrestin recruitment to beta2AR, cell-based reporter; Potency, µM (highest dose often 46.1 µM), inactives show top-dose activation, most hits filed as activators; 330,000 compounds, 0.02% hits; AID 492947;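 note: potency is the fitted concentration of half-maximal effect; 0% = DMSO controls and full agonism = EC100 isoproterenol or metaproterenol; nearly all actives have a fitted effect of over 65% in size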
BRCA1 expr act: activators of BRCA1 expression | MCF7-BRCA1-FFLuc reporter, luminescence, 48 h; response scale: scaled: vehicle 0%, 10 µM genistein 100% | Potency, µM (titrated, usually from 46.1 µM), for the others: at the top dose activation, most hits filed as activators | 380,000 compounds, 1.1% hits | AID 624202; note: potency is the fitted concentration of half-maximal effect; nearly all actives have a fitted effect of over 80% in size
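MCF7 cells carrying a BRCA1-firefly luciferase reporter (2000 cells/well, phenol-red free MEM) were attached for 2 h at 37 °C, then given compounds for 48 h. Luminescence was read 15 min after luciferase reagent; activity normalized to genistein (10 microM) and DMSO.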
RGS4 inhibitor: blocks human RGS4-accelerated GTP hydrolysis; P49798; Transcreener GDP fluorescence polarization, RGS4-accelerated GTP hydrolysis; Potency, µM (highest dose often 114 µM), for the others: top-dose activity change, negative = inhibition, most hits filed as inhibitors; 390,000 compounds, 0.039% hits; note: potency is the fitted concentration of half-maximal effect; % is set by controls: 0 for no effect and ±100 for the full control effect; nearly all actives have a fitted effect of over 75% in size
Target sequence (P49798 whole entry, looked up): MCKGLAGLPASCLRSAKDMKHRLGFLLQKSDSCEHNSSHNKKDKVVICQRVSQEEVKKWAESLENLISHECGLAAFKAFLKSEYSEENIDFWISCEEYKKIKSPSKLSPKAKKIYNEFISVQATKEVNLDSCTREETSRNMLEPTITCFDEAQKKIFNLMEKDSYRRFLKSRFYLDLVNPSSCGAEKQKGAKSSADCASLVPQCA
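MLSMR compounds (23 nl, pin-transferred) preincubated 10 min at room temperature with a 500nM (2x) first reagent, then RGS4 at 900nM (2x) plus Transcreener GDP mix added; fluorescence polarization (620/688 nm) read before and after 90 min at 30 °C.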
PTHR1 agonist: activates the human parathyroid hormone receptor PTHR1. Q03431. 410,000 compounds, 0.075% hits. Potency, µM (doses to about 115 µM), for the others: top-dose activation, usual class: activators. AID 743266. HEK293 GP2 PTHR1 cells, GloSensor cAMP luminescence, 1 h; note: potency is the fitted concentration of half-maximal effect; nearly all actives have a fitted effect of over 55% in size
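HEK-293-derived GP2 cells expressing PTHR1 and a GloSensor cAMP reporter, 3,000/well, plated overnight, given luciferin plus IBMX (each 0.5 mM as added) for 1 h at 37 °C, then compound for 1 h at 37 °C. Luminescence was read after 15 min at room temperature.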
D3 antag: D3 dopamine receptor (human) antagonism; P35462; D3R cells, DiscoveRx beta-arrestin luminescence, antagonist mode; stronger effect = lower value; max response, negative = inhibition, %; 360,000 compounds, 2.5% hits; AID 652054; in the data active = max response below about -50%; inconclusive = no clear call, values can overlap the other calls; note: % is set by controls: 0 for no effect and ±100 for the full control effect
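Cells expressing the human receptor were seeded at 1500 cells/well, incubated overnight at 37 degrees C in 5% CO2, then exposed to library compounds with dopamine controls for 90 minutes at 37 degrees C before luminescent detection.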
* = called active by the depositor; i = inactive; ? = inconclusive; . = no result shown; ! = a repeat was not active; [ ] = remark or other dose. The list is not random: actives were taken first. Their share in the collection is about 3.7%. Unless noted, calls come from the whole dose curve; as a rule, active = well fitted curve in the direction sought with a large enough effect; inconclusive = small, poorly fitted or top-dose-only effect, or another doubt; inactive = no such curve, though single readings can be large; an effect the other way counts as inactive or inconclusive.

SMILES | D3 ag | B2AR arrestin | BRCA1 expr act | RGS4 inhibitor | PTHR1 agonist | D3 antag
Cc1ccc(OCc2nc(-c3ccc(Cl)cc3)n[nH]2)cc1 | 0 | 0% | 77% | 12% | ? | 24
C#CC(C)(CC)NC(=O)c1cnn2c(C(F)F)cc(-c3ccccc3OC)nc12 (stereo not drawn) | 64* | . | . | 9% | -27% | .
COc1ccc(CNC(=O)CN2CCC(C(=O)c3ccc(OC)cc3)CC2)cc1 | -9 | 0% | -51% | 1% | i | ?
Cc1cc(=O)c(C(=O)O)cn1Nc1ccc(F)cc1 | -10 | 0% | 11% | 11% | i | ?
Cc1ccc2c(c1)sc(C)[n+]2CCCS(=O)(=O)[O-] | -22 | 0% | 0% | ? | -2% | -86*
Cc1ccc(C(=O)c2cc3ccccc3o2)cc1 | -9 | -4% | ? | 10% | -17%[57.5 µM] | 20
C/C(=N\OC(=O)c1c(-c2c(F)cccc2Cl)noc1C)c1nccs1 | 12 | 0% | 1% | -9% | -17% | 14
O=C(OCc1ccc(Cl)c(Cl)c1)c1ccc[nH]1 | 8 | -1% | 13µM* | -2% | -26% | 25
O=C(Nc1nccs1)c1ccc(CSc2ccccc2)o1 | -5 | 0% | 2.8µM* | 5% | -81% | -22
CCCNC(=O)C1(C)CCCN(Cc2ccc(Cl)cc2)C1 (stereo not drawn) | 0 | . | -25% | . | -14% | -1
CC(C)c1ccccc1NC(=S)NC1CCN(Cc2ccccc2)CC1 | -40 | 0% | -23% | 10% | -7% | -79*
Cc1cc(SCC(=O)NCc2ccccc2)nc(=O)[nH]1 | 6 | . | 8% | -10% | -21% | .
CCC(O)(CC)C(=O)N/N=C/c1cc(Br)cc(Br)c1O | -26 | 0% | -78% | -36% | -4% | -66*
CN1CCc2nc(SCC(=O)Nc3ccc(Cl)cc3)c(C#N)cc2C1 | -25 | . | ? | -5% | -8%[57.5 µM] | -60*
COc1ccc(-c2ccc3nccn3c2)cc1 | 5 | . | 22% | . | i | -2
CC(C)(C)C1CCc2c(sc(NC(=O)CSc3ncn[nH]3)c2C#N)C1 (stereo not drawn) | 36* | 2% | -73% | ? | i | 21
CC(=O)Nc1ccc(N=NC2C(=O)N(C(N)=S)N=C2C)cc1 (stereo not drawn) | -16 | 0% | 15% | -16% | -2% | -13
C(=C\c1ccccc1)/CN1CCN(C(c2ccnc3ccccc23)c2nnnn2-c2ccc3c(c2)OCCO3)CC1 (stereo not drawn) | -10 | . | -6% | . | -20% | -18
CN(C)c1ccc(/C=N/NC(=O)c2ccnn2C)cc1 | 1 | 0% | 13µM* | -2% | -36% | 3
O=C(c1cccnc1)c1ncc(C(F)(F)F)cc1Cl | -4 | 0% | 24% | 16% | -2% | 7
CCOC(=O)C(=O)NC1CC=CCC1c1ccc2c(c1)OCO2 (stereo not drawn) | 7 | . | -20% | 0% | i | 7
CCOC(=O)C1=NOC2COC3(CCN(c4ncccn4)CC3)OCC12 (stereo not drawn) | -2 | 0% | 6% | 9% | i | -12
COc1ccc(C)cc1S(=O)(=O)N(CC(=O)N1CCOCC1)c1cc(C)cc(C)c1 | -1 | 5% | -1% | 0% | i | -4
Cc1ccc(C)c(N2CCN(C(=O)c3ccc4nc(-c5ccco5)c(-c5ccco5)nc4c3)CC2)c1 | 34* | 0% | -64% | ? | i | 37
O=C1C=C(c2ccc(Oc3ccccc3)cc2)C[C@@H](c2ccc(F)cc2)C1 | -8 | 0% | -4% | 35% | -32% | -73*
SMILES | D3 ag | B2AR arrestin | BRCA1 expr act | RGS4 inhibitor | PTHR1 agonist | D3 antag
Cc1ccc(NC(=O)c2ccoc2C)cc1C | 2 | 0% | 6.3µM* | -17% | -13% | -1
Cc1ccc(CN2C(=O)C(Cc3ccccc3)Nc3ncnc(N4CCCCC4)c32)cc1 (stereo not drawn) | -22 | 0% | -12% | -14% | -3% | -84*!
Clc1cccc(CNc2nnnn2-c2ccccc2)c1 | -19 | 0% | -46% | -1% | 0% | -52*
CC(O)(c1cccnc1)c1nc(/C=C/c2ccccc2)cs1 (stereo not drawn) | -5 | . | 1% | . | -35% | 0
CCC(C)(C)NC(=O)c1ccc2c(c1)N(CC(=O)NC1CCCC1)C(=O)C(C)(C)O2 | -14 | 0% | -10% | 2% | -2% | -62*
CCc1ccc(C(=O)Nc2cc(C)on2)o1 | 1 | 0% | ? | 2% | i | 11
Cc1ccc(-c2csc(NC(=O)c3cccc(S(=O)(=O)N4CCN(C)CC4)c3)n2)cc1 | -2 | -1% | -60% | 4% | -14%[57.5 µM] | -25
O=C(Nc1nnc(Cc2ccccc2)s1)c1cccs1 | 0 | 0% | ? | 1% | -16%[57.5 µM] | 10
O=C(N/N=C/c1sc(N2CCOCC2)nc1-c1ccccc1)c1ccc(O)cc1 | 1 | 0% | -26% | -16% | -6% | 8
FC(F)(F)c1nc2ccccc2[nH]1 | 0 | -1% | -30% | -11% | i | -8
CCCc1nc2c(s1)CCc1onc(-c3ccc(Cl)cc3)c1-2 | 25 | 0% | 0% | 5% | -22% | 6
O=C(OCC(=O)N1CCOCC1)c1ccc2ccccc2c1O | 3 | 0% | 3.2µM* | -19% | -10% | 12
Cc1cc(NC(=O)CSc2nc3ccsc3c(=O)n2Cc2ccccn2)n[nH]1 | -11 | 0% | 5.6µM* | 34% | -9%[57.5 µM] | 13
CC(=O)Oc1cc2c(cc1OC(C)=O)C(=O)CCCC2 | 66* | . | 3% | . | -3% | -2
CC1CCN(CC(=O)Nc2ccc(S(=O)(=O)N3CCCC(C)C3)cc2)CC1 (stereo not drawn) | -18 | 0% | -20% | 11% | -8% | -7
Cc1ccc(SCC(=O)Nc2ccc(-c3nc4ccccc4[nH]3)cc2)cc1 | -10 | 0% | 3.5µM* | -11% | i | 0
COc1cccc(NC(=O)C2(C)CCN2C(=O)C2CCCCC2)c1 (stereo not drawn) | 2 | . | 1% | . | i | 0
Cc1cc(C(=O)COC(=O)c2ccc3c(c2)OCO3)c(C)n1Cc1cccs1 | -7 | 0% | 5µM* | -19% | -19% | -5
Cc1ccc(-n2cc(CN3CCN(c4ccccn4)CC3)c(-c3ccc(F)cc3)n2)cc1 | -21 | 0% | 3% | 32% | i | -62*
Cc1cc(C)n(CC(O)COc2ccc(Cl)cc2)n1 (stereo not drawn) | 1 | -1% | -3% | 1% | i | -20
Cc1cnc(C(=O)Nc2ccccc2F)cn1 | 1 | 0% | 5µM* | -12% | -8%[57.5 µM] | 8

Compound activity as filed in PubChem BioAssay.
